Results from PubChem BioAssay (NCATS).
Where “and” joins values, the source holds several entries; their conditions need not be identical. Equal entries are not always repeated. Values without a mark were called inactive. Inconclusive results are not listed. Calls of active or inactive are those of the source. Unless noted, the call rests on the fitted dose curve; in most records, active means well fitted curve in either direction with a large enough effect (not every such curve was filed as active); inconclusive means small, poorly fitted or top-dose-only effect, or another doubt; inactive means flat fitted curve, though single readings scatter.

Assays:
[1] = Stat Signaling Pathway (AID 446); settings: ME-180 (cervical carcinoma) SIE beta-lactamase reporter, IL-6 stimulated, 5 h;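 further: ME-180 cervical cancer cells given 40 pM IL-6 alongside compound; SIE-controlled beta-lactamase reporter measured as 460/530 nm FRET emission ratio; on the % scale 0 is the no-effect control and ±100 the full control effect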
Summary of the method: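 Normalization used AC90 stimulation (300 pM IL-6) and AC90 inhibition (125 nM pan-JAK inhibitor at 40 pM IL-6). The underlying signal is SIE-driven beta-lactamase in ME-180 cells after 5 h IL-6 exposure with compound.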

[2] = target: Glucocorticoid receptor (Homo sapiens) (UniProt P04150); test: GR-GFP Redistribution (AID 450;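 active means compounds whose dose series gives a full or clear partial fitted curve of increased nuclear translocation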; further: potency means the concentration at half of the fitted maximal effect); settings: U2OS GR-GFP nuclear translocation, laser cytometry, 2 h
[3] = target: Glucocorticoid receptor (Homo sapiens) (UniProt P04150); test: GR-EFC Redistribution (AID 451; calls by dose curve; further: potency means the concentration at half of the fitted maximal effect); settings: CHO-K1 GR-EFC translocation, beta-gal luminescence, 2 h
Summary of the method: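 CHO-K1 cells expressing nuclear EA and GR-ED fragments of b-gal; compounds titrated up to 46 uM final, 2 h at 37 C. GR nuclear translocation read as complemented b-gal luminescence after 1 h RT detection.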

[4] = target: Mitogen-activated protein kinase 10 (Mus musculus) (UniProt Q61831); test: JNK3 AlphaScreen Assay (AID 530); settings: JNK3 lysate, c-Jun phosphorylation; series mostly up to 57.1 µM;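 further: kinase came from lysate of stimulated human HepG2 cells; signal reports phosphorylation of biotinylated GST-cJun 1-79 at Ser73 with 10 µM ATP; on the % scale 0 is the no-effect control and ±100 the full control effect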
Summary of the method: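 HepG2 lysate (IL-1b/TNFa pre-activated) + biotin-GST-cJun 1-79 + anti-pSer73 cJun; cpd titration, 15 min RT; ATP 10 uM start; Tris pH 7.6, MgCl2, DTT, vanadate; beads in EDTA buffer; AlphaScreen.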

[5] = target: 3',5'-cyclic-AMP phosphodiesterase 4B (Homo sapiens) (UniProt Q07343); test: qHTS Assay for Inhibitors of PDE-IV (AID 607; active means well fitted activation curve with a large enough effect in the main read-out, with a control signal flat, not every such curve was filed as active; further: % of control where 0% means no effect); settings: HEK293 ACTOne CNG channel cells, membrane potential fluorescence; series mostly up to 22.9 µM
Summary of the method: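 HEK293 ACTOne cells with CNG channel (1000/well), endogenous PDE4; membrane potential dye, compounds up to 22.9 uM final. Fluorescence Ex 535/Em 590; RO 20-1724 (100 uM final) as reference.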

Sequence of 3',5'-cyclic-AMP phosphodiesterase 4B (Homo sapiens) (Q07343 whole entry, looked up): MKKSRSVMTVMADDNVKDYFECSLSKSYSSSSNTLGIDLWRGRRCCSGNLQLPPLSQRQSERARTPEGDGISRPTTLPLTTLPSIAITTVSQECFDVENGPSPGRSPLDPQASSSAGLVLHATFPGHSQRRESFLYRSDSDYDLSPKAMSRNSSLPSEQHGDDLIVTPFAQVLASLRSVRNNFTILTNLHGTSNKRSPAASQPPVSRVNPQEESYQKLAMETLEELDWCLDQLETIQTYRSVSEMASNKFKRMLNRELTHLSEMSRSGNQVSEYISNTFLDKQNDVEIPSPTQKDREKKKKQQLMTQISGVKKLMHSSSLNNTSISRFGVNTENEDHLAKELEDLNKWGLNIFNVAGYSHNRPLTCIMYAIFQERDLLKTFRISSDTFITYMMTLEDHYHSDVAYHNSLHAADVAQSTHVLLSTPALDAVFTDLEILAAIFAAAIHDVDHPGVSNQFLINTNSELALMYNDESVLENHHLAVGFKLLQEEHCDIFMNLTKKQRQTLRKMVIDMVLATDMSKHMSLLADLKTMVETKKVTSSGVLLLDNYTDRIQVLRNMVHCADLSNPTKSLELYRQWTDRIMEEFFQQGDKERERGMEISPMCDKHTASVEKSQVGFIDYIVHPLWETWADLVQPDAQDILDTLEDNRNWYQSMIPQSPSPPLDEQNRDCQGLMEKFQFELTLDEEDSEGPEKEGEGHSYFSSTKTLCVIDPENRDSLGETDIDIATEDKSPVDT
Sequence of Glucocorticoid receptor (Homo sapiens) (P04150 whole entry, looked up, the tested form may be a part): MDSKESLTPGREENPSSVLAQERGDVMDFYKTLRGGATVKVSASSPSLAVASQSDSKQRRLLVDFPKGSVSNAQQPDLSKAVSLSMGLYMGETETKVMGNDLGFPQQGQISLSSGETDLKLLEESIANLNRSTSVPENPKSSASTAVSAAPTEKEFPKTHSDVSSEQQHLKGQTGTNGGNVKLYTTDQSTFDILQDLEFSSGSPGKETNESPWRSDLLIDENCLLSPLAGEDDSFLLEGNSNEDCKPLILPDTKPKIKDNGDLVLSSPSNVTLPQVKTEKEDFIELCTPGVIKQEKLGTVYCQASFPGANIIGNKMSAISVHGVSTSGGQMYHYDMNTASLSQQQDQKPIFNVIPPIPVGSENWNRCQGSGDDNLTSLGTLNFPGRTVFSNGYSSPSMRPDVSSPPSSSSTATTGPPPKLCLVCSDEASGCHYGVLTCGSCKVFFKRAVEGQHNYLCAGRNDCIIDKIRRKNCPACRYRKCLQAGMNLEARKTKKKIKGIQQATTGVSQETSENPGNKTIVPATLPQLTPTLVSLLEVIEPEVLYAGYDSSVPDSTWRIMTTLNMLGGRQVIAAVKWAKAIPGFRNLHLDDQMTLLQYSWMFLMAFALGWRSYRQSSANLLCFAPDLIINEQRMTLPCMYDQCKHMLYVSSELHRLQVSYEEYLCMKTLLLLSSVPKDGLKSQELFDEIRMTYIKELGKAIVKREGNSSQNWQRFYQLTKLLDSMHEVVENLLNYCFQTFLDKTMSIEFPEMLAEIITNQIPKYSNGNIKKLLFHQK

Which results are given for `O=[N+]([O-])c1cc([As](=O)(O)O)ccc1O`?
activity, negative = inhibition ([1]; at 17.2 µM (top of the series)): 10.9%; Potency [2]: > 20.6 µM; Potency [3]: > 20.6 µM; outcome [4]: inactive; outcome [5]: inactive

For `Cc1cccc(C)c1NC1=NCCCS1`, which activity, negative = inhibition ([1]; at 17.2 µM (top of the series)) is on record?
Its activity, negative = inhibition is 3.23%.

What about the activity, negative = inhibition ([1]; at 38 µM (top of the series)) of the same compound?
Its activity, negative = inhibition is 9.43%.

What about the outcome [4] of the same compound?
The outcome was “inactive”.

And the outcome [5]?
Its outcome is “inactive”.

With `CCN(CC)C(=O)N[C@@H]1C=C2c3cccc4[nH]cc(c34)C[C@@H]2N(C)C1` as the compound, how does the activity, negative = inhibition ([1]; at 38 µM (top of the series)) read?
The activity, negative = inhibition was 4.62%.

And the Potency [2]?
The Potency was over 46 µM.

What about the Potency [3] of the same compound?
The Potency was over 46 µM.

What about the outcome [4] of the same compound?
Its outcome is “inactive”.

And the outcome [5]?
The outcome was “inactive”.

With `c1ccc2c(c1)OCC(C1=NCCN1)O2` (stereo not drawn) as the compound, how does the activity, negative = inhibition ([1]; at 17.2 µM (top of the series)) read?
Its activity, negative = inhibition is -5.78%.

And the Potency [2]?
Its Potency is over 20.6 µM.

Which activity, negative = inhibition ([1]; at 17.2 µM (top of the series)) does the source give for `O=P1(NCCCl)OCCCN1CCCl` (stereo not drawn) here?
Its activity, negative = inhibition is -3.9%.

And the Potency [2]?
Its Potency is over 20.6 µM.

And the Potency [3]?
Its Potency is over 20.6 µM.

What about the outcome [4] of the same compound?
The outcome was “inactive”.

And the outcome [5]?
The outcome was “inactive”.

What does the source list for `CCCN1CCC[C@@H]2Cc3[nH]ncc3C[C@H]21`?
activity, negative = inhibition ([1]; at 17.2 µM (top of the series)): 8.2%; activity, negative = inhibition ([1]; at 38 µM (top of the series)): -2.11% and 14.3%; Potency [2]: > 46 µM and > 20.6 µM; Potency [3]: > 46 µM and > 20.6 µM; outcome [4]: inactive; outcome [5]: inactive

With `CC[N+]1(C)CCCC(OC(=O)C(O)(c2ccccc2)c2ccccc2)C1` (stereo not drawn) as the compound, how does the activity, negative = inhibition ([1]; at 17.2 µM (top of the series)) read?
The activity, negative = inhibition was -1.5%.

What about the Potency [2] of the same compound?
The Potency was over 20.6 µM.

Which activity, negative = inhibition ([1]; at 17.2 µM (top of the series)) does the source give for `CC(=O)[C@H]1CC[C@H]2[C@@H]3CC[C@H]4C[C@H](O)CC[C@]4(C)[C@H]3C(=O)C[C@]12C` here?
Its activity, negative = inhibition is -6.19%.

With `Cc1ccc(S(=O)(=O)N[C@@H](CCCCN)C(=O)CCl)cc1` as the compound, how does the activity, negative = inhibition ([1]; at 38 µM (top of the series)) read?
The activity, negative = inhibition was -67% (active).

What about the Potency [2] of the same compound?
Its Potency is over 46 µM.

And the Potency [3]?
Its Potency is over 46 µM.

What about the outcome [4] of the same compound?
The outcome was “inactive”.

What about the outcome [5] of the same compound?
Its outcome is “inactive”.

Which activity, negative = inhibition ([1]; at 17.2 µM (top of the series)) does the source give for `C=C1CC[C@@]2(O)[C@H]3Cc4ccc(O)c5c4[C@@]2(CCN3CC2CC2)[C@H]1O5` here?
The activity, negative = inhibition was 2.91%.

What about the Potency [2] of the same compound?
Its Potency is over 20.6 µM.

For `O=C1CC[C@@]2(O)[C@H]3Cc4ccc(O)c5c4[C@@]2(CCN3CC2CC2)[C@H]1O5`, which activity, negative = inhibition ([1]; at 17.2 µM (top of the series)) is on record?
Its activity, negative = inhibition is 2.9%.

With `CCC(COC(=O)c1cc(OC)c(OC)c(OC)c1)(c1ccccc1)N(C)C` (stereo not drawn) as the compound, how does the activity, negative = inhibition ([1]; at 17.2 µM (top of the series)) read?
The activity, negative = inhibition was -7.98%.

Which activity, negative = inhibition ([1]; at 17.2 µM (top of the series)) does the source give for `Fc1ccc(C(OCCN2CCN(CCCc3ccccc3)CC2)c2ccc(F)cc2)cc1` here?
The activity, negative = inhibition was -6.45%.

What about the activity, negative = inhibition ([1]; at 38 µM (top of the series)) of the same compound?
The activity, negative = inhibition was -18.6%.

What about the Potency [2] of the same compound?
Its Potency is > 46 µM and > 20.6 µM.

What about the Potency [3] of the same compound?
Its Potency is > 46 µM and > 20.6 µM.

What about the outcome [4] of the same compound?
Its outcome is “inactive”.

And the outcome [5]?
Its outcome is “inactive”.

What does the source list for `CC(CCc1ccccc1)NC(C)C(O)c1ccc(O)cc1` (stereo not drawn)?
activity, negative = inhibition ([1]; at 17.2 µM (top of the series)): 22.4%; Potency [2]: > 20.6 µM

With `c1ccc(C2CC2)c(OCC2=NCCN2)c1` as the compound, how does the activity, negative = inhibition ([1]; at 38 µM (top of the series)) read?
Its activity, negative = inhibition is -9.49%.

What about the Potency [2] of the same compound?
Its Potency is over 46 µM.

And the Potency [3]?
Its Potency is over 46 µM.

And the outcome [4]?
Its outcome is “inactive”.

What about the outcome [5] of the same compound?
Its outcome is “inactive”.

With `NCC(CC(=O)O)c1ccc(Cl)cc1` (stereo not drawn) as the compound, how does the activity, negative = inhibition ([1]; at 17.2 µM (top of the series)) read?
Its activity, negative = inhibition is 6.38%.

What about the Potency [2] of the same compound?
The Potency was over 20.6 µM.

With `CN(C)[C@@H]1C(=O)C(C(N)=O)=C(O)[C@@]2(O)C(=O)C3=C(O)c4c(O)cccc4[C@@](C)(O)[C@H]3C[C@@H]12` as the compound, how does the activity, negative = inhibition ([1]; at 17.2 µM (top of the series)) read?
The activity, negative = inhibition was -6.17%.

What about the Potency [2] of the same compound?
Its Potency is over 20.6 µM.

For `CN1C[C@H](CNC(=O)OCc2ccccc2)C[C@@H]2c3cccc4c3c(cn4C)C[C@H]21`, which activity, negative = inhibition ([1]; at 17.2 µM (top of the series)) is on record?
The activity, negative = inhibition was -8.15%.

With `Clc1cccc(N2CCNCC2)c1` as the compound, how does the activity, negative = inhibition ([1]; at 38 µM (top of the series)) read?
Its activity, negative = inhibition is 3.38%.

What about the Potency [2] of the same compound?
The Potency was over 46 µM.

And the Potency [3]?
The Potency was over 46 µM.

What about the outcome [4] of the same compound?
Its outcome is “inactive”.

And the outcome [5]?
The outcome was “inactive”.

For `CCn1cc(C(=O)O)c(=O)c2ccc(C)nc21`, which activity, negative = inhibition ([1]; at 17.2 µM (top of the series)) is on record?
Its activity, negative = inhibition is 10.7% and -2.6%.

What about the activity, negative = inhibition ([1]; at 38 µM (top of the series)) of the same compound?
Its activity, negative = inhibition is -7%.

What about the outcome [4] of the same compound?
Its outcome is “inactive”.

And the outcome [5]?
The outcome was “inactive”.

With `Cc1ncc(CNC(=O)N(CCCl)N=O)c(N)n1` as the compound, how does the activity, negative = inhibition ([1]; at 38 µM (top of the series)) read?
Its activity, negative = inhibition is -6.98%.

What about the Potency [2] of the same compound?
Its Potency is over 46 µM.

And the Potency [3]?
The Potency was over 46 µM.

And the outcome [4]?
The outcome was “inactive”.

What about the outcome [5] of the same compound?
The outcome was “inactive”.

What does the source list for `COc1ccc(Cc2nccc3cc(OC)c(OC)cc23)cc1OC`?
activity, negative = inhibition ([1]; at 17.2 µM (top of the series)): -7.28%; activity, negative = inhibition ([1]; at 38 µM (top of the series)): -33.5%

What does the source list for `O=c1[nH]c2ccccc2n1CCCN1CCC(n2c(=O)[nH]c3cc(Cl)ccc32)CC1`?
activity, negative = inhibition ([1]; at 7.69 µM (top of the series)): -2.55%; activity, negative = inhibition ([1]; at 17.2 µM (top of the series)): 1.15% and 2.02%; activity, negative = inhibition ([1]; at 38 µM (top of the series)): -0.208%; outcome [4]: inactive; outcome [5]: inactive
